Test results as given in the supplement of paper PMC11732987, “Enantioselective OTUD7B fragment discovery through chemoproteomics screening and high-throughput optimisation” (Communications Chemistry, 2025).

What was measured:
Assay in all cases: log2 ratio of Biotin-Ahx-Ub-VS probe labelling (fragment/DMSO); higher = less target engagement (more negative = stronger competition), active = hit call of the paper (q ≤ 0.05, log2 ratio ≤ -1)
Conditions in all cases: compound concentration: 200 uM; treatment time: 3 h
USP34 = USP34 (UniProt Q70CQ2)
How it was run: (§1)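 The table lists average log2 ratios of fragment over vehicle, from an unpaired t-test on global-median-normalised Spectronaut label-free quantities. Proteins with ≥2 unique peptides were used. Samples were HEK293T lysate (495 µg) treated in triplicate with fragment at 200 µM or vehicle for 3 h, then with Biotin-Ahx-Ub-VS (0.5 µM final) for 1 h, with labelled DUBs NeutrAvidin-enriched and run by diaPASEF LC-MS/MS.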

USP36 = target: T1, USP36 (UniProt Q9P275)
T1 sequence (whole entry): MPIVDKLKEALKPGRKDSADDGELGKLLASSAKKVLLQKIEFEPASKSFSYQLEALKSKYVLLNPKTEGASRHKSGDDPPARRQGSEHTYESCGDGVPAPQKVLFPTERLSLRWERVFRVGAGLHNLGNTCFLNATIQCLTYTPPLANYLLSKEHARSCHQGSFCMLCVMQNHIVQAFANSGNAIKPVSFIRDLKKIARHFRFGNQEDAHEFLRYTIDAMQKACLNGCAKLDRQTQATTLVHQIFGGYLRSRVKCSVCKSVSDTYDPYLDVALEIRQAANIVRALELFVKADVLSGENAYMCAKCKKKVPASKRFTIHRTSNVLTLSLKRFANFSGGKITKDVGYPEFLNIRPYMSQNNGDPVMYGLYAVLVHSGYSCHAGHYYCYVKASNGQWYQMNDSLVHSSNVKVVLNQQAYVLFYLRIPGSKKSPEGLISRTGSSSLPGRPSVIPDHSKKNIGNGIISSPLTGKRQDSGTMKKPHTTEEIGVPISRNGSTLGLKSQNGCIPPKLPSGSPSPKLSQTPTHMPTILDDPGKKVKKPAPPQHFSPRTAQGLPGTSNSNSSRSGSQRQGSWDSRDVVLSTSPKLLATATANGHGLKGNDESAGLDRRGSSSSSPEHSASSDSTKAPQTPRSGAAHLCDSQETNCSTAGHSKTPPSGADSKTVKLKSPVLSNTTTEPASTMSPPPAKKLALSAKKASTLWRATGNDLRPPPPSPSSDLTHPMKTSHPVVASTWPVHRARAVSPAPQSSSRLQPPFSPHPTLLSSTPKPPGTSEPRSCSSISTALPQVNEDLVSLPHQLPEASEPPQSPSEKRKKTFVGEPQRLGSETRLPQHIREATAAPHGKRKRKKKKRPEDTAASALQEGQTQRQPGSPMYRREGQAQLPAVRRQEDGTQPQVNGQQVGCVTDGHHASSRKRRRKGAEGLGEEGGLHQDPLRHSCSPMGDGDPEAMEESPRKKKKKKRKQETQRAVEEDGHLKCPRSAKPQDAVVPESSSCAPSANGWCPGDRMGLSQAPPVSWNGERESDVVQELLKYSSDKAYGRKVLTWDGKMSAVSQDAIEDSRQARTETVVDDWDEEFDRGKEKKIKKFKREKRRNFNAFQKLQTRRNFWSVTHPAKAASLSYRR
How it was run: as §1

USP38 = target: T2, USP38 (UniProt Q8NB14)
T2 sequence (whole entry): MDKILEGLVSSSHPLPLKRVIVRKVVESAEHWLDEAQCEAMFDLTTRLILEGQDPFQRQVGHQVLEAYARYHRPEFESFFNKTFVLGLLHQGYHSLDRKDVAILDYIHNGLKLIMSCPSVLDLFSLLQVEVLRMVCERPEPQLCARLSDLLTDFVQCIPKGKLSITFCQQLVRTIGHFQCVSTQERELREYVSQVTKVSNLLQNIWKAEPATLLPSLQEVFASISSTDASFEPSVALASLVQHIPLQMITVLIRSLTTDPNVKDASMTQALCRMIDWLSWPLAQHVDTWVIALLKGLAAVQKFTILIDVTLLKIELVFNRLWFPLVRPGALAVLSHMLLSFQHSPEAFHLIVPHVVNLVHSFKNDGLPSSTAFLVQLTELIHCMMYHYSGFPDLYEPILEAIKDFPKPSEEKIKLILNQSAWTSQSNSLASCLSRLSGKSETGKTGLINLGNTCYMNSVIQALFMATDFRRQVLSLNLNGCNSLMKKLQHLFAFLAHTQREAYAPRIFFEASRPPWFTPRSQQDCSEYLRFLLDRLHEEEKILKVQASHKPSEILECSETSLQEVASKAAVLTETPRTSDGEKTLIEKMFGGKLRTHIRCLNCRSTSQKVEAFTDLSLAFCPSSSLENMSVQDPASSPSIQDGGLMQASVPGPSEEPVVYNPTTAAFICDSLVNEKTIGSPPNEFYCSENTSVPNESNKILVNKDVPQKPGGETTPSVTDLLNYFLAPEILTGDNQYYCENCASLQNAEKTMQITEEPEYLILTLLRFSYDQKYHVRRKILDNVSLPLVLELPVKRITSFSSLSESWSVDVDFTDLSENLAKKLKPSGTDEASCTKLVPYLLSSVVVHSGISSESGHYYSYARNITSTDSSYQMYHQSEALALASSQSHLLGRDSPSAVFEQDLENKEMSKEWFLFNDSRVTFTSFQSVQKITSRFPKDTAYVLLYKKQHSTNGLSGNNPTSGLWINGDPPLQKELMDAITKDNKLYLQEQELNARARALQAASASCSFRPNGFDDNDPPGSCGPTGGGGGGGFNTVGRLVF
How it was run: as §1

USP39 = target: T3, USP39 (UniProt Q53GS9)
T3 sequence (whole entry): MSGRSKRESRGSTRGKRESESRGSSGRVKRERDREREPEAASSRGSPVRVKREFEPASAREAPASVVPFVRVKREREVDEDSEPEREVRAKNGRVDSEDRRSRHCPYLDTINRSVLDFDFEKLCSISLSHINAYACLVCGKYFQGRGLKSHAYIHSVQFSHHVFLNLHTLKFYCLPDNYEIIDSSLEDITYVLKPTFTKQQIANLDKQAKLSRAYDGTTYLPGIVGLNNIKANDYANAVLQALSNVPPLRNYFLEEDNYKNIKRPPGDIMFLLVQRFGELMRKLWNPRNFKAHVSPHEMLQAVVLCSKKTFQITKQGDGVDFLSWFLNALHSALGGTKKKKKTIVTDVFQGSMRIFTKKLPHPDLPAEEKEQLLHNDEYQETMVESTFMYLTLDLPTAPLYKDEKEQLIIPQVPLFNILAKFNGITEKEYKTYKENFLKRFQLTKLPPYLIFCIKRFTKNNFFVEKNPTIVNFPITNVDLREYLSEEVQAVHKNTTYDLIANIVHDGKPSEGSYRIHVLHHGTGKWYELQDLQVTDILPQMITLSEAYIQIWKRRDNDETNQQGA
How it was run: as §1

USP4 = target: T4, USP4 (UniProt Q13107)
T4 sequence (whole entry): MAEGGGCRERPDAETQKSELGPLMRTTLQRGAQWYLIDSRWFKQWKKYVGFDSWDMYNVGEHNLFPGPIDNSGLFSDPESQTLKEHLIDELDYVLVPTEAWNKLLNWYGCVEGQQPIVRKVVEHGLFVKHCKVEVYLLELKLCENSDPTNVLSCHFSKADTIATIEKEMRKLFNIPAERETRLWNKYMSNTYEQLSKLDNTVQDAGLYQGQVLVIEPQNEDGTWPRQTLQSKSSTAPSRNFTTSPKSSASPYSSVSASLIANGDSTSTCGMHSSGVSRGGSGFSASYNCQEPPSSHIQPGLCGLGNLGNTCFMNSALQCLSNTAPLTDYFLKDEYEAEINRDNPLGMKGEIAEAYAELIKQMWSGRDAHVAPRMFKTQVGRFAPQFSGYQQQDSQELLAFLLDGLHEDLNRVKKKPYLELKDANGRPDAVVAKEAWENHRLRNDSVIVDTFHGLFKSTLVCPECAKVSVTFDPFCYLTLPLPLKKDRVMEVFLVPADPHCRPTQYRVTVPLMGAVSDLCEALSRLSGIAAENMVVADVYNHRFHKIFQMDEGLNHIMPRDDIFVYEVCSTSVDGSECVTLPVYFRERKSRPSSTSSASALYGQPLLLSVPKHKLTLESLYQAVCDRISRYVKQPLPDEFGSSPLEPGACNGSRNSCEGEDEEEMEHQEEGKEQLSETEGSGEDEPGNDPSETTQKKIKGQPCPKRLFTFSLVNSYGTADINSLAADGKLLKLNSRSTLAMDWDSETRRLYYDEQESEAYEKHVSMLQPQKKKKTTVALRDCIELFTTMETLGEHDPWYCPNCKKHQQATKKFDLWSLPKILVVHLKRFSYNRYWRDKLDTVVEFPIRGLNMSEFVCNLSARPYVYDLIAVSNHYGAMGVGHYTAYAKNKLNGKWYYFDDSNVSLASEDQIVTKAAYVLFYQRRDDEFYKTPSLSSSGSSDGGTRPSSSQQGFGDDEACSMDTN
How it was run: as §1

Measured: log2 ratio of Biotin-Ahx-Ub-VS probe labelling

Sequence of USP34 (Q70CQ2 whole entry, the tested form may be a part): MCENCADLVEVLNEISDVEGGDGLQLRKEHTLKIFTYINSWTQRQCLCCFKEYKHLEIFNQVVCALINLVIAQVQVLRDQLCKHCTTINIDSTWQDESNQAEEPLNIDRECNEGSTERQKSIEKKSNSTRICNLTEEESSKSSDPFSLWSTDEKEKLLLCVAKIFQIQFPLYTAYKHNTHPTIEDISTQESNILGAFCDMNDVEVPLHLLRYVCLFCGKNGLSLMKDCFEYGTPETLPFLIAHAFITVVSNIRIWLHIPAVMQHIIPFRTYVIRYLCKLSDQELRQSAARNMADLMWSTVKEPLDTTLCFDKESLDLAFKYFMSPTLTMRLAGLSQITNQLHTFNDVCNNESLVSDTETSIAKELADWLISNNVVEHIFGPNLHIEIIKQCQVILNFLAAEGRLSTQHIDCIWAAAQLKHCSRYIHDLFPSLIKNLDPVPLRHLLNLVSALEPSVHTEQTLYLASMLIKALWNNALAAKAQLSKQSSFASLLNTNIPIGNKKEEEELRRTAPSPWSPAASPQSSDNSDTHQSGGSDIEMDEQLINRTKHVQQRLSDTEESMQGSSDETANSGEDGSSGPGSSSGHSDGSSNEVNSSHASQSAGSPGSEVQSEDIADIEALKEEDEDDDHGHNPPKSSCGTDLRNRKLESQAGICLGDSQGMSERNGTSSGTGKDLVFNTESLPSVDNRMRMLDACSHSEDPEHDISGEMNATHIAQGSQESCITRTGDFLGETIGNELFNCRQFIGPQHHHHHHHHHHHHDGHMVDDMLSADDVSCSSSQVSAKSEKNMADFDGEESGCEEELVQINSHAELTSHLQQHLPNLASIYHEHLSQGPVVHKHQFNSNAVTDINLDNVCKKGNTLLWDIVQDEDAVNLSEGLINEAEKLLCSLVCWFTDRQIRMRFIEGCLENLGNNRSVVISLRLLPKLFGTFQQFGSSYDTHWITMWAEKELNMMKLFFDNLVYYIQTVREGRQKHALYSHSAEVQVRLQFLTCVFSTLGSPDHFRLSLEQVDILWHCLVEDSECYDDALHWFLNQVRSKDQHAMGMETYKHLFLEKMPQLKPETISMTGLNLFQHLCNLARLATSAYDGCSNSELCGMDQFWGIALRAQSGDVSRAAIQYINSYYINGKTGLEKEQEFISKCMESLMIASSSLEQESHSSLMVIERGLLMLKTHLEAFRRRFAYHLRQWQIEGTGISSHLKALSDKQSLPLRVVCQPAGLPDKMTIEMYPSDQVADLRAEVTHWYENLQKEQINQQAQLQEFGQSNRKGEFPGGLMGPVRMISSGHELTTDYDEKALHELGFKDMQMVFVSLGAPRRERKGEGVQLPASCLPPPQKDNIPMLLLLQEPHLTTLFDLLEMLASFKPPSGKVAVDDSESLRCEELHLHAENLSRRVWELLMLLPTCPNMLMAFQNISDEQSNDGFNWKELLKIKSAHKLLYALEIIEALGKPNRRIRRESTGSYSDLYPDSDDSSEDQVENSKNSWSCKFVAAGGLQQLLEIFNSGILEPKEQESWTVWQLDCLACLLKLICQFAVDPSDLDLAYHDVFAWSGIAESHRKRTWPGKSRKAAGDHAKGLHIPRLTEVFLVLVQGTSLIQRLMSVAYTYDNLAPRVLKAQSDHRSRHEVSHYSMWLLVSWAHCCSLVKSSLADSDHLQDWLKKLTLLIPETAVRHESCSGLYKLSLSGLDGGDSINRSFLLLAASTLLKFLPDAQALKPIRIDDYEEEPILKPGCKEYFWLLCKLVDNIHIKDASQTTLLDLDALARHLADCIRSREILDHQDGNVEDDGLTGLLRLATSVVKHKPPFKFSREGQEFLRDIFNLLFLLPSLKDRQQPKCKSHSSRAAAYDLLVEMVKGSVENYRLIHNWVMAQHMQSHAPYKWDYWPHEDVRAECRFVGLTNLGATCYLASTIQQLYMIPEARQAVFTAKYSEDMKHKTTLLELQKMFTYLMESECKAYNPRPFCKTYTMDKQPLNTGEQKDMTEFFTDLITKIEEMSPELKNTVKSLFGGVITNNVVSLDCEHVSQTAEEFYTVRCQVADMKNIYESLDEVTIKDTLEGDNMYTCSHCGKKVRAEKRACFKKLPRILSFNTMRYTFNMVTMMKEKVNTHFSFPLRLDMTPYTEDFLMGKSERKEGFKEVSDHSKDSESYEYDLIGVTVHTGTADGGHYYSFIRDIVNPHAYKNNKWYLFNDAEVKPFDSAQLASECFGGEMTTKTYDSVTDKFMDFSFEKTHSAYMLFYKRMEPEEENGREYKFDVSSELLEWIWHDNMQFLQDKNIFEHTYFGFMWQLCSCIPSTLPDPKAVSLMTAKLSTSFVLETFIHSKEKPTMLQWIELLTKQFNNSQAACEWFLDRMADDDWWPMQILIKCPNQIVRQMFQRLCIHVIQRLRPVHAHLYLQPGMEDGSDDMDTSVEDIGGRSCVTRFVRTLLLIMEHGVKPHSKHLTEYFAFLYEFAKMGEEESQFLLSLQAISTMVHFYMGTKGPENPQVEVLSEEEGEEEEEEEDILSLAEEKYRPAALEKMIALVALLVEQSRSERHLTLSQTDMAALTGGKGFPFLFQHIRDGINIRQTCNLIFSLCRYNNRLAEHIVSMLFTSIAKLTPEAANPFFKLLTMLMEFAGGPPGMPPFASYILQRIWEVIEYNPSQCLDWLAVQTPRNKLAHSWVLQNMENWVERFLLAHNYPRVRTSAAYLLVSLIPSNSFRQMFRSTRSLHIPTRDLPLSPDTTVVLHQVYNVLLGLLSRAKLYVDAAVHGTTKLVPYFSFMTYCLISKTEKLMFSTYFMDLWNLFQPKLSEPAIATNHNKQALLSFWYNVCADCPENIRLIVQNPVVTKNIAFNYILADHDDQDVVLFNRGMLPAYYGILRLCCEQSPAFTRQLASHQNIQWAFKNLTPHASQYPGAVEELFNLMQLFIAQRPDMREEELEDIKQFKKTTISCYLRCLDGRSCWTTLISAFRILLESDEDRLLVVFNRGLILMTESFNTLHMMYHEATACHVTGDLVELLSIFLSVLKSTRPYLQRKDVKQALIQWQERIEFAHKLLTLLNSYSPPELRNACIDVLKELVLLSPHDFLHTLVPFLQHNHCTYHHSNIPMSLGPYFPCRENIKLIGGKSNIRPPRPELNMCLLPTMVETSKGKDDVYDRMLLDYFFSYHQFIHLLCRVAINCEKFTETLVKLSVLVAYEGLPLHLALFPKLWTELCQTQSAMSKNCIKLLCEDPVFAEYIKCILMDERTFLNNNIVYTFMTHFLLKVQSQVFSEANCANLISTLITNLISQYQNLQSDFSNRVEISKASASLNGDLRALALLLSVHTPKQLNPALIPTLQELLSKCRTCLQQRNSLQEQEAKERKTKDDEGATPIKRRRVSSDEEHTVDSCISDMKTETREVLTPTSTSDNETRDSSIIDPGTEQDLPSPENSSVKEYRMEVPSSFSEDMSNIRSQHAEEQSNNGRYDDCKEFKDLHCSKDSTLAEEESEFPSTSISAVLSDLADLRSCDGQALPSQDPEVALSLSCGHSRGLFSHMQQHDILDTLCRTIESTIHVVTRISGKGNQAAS

CN(Cc1nc2ccccc2[nH]1)C(=O)CCl.Cl
inactive: USP34 -0.266 | USP36 0.0504 | USP38 0.056 | USP39 0.391 | USP4 -0.0216
